Experimental findings from PubChem BioAssay AID1952 (The Scripps Research Institute Molecular Screening Center, 2009) are described below.

The campaign covered roughly 2,400 compounds. About 1,200 (50%) were called active. The set was probably picked from earlier hits. These entries were drawn from the full list. Values without a mark were called inactive. Cut-off read from the data, not from the text of the source: active = inhibition above about 24%; inactive = the rest.

Sequence of Neuropeptides B/W receptor type 1 (Homo sapiens) (P48145 whole entry, looked up): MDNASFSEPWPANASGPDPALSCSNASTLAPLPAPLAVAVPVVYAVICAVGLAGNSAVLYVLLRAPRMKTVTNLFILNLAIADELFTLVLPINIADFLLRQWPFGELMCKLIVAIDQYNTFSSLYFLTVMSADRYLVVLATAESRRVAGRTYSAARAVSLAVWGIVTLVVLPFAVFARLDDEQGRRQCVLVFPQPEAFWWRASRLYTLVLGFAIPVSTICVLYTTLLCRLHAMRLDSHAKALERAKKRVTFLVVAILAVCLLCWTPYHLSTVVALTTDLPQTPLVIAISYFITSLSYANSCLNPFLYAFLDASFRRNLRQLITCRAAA

This assay addresses Neuropeptides B/W receptor type 1 (Homo sapiens) (UniProt P48145). Kind of assay: blockers of human NPBW1 receptor – cell-based, fluorescence, single concentration, confirmation (AID 1952).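 Note: stimulated with the GPR7 agonist NPW; 0% = agonist plus vehicle and 100% = vehicle alone without agonist.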 The following applies: GPR7-expressing cells, calcium fluorescence antagonist mode; at 4.4 µM; hits give high values.
On to `O=C(Nc1ccc2ccccc2c1)Nc1ccc2snnc2c1`, for which the inhibition was 55.7% (active). In the case of `Cc1ccc(NC2=C(Cl)C(=O)OC2OC(=O)c2ccccc2C)cc1` (stereo unspecified) it was 4.37%; in that of `CN(C)CCCN(C(=O)c1ccc(S(=O)(=O)N2CCCc3ccccc32)cc1)c1nc2ccc(F)cc2s1`, 73% (active); in that of `CCC(C)c1ccccc1NC(=O)CN(C)CC(=O)Nc1ccccc1SC` (stereo unspecified), 19.5%. In the case of `COc1ccc(CS(=O)/C(Cl)=C(/Cl)C(=O)Nc2ccc(OC)nc2)cc1` (stereo unspecified) it was 63.6% (active). In the case of `CS(=O)(=O)N(Cc1ccc(Cl)cc1)c1ccc(C(=O)NCCSCc2ccco2)cc1` it was 32.3% (active); in that of `c1ccc(C2CNCc3c2ccc2ccccc32)cc1` (stereo unspecified), 89.5% (active); in that of `Cn1c(=O)c([N+](=O)[O-])c(Oc2ccccc2)c2ccccc21`, 17.2%. On to `O=C(Nc1ccccc1F)c1ccc2c(c1)OCO2`, for which the inhibition was -16.6%. Take `CCOC(=O)C1CSC(CC(=O)Nc2ccc(OCC)cc2)C(=O)N1` (stereo unspecified): the inhibition was 2.35%. For `Cc1ccc(NC(=O)CN2CCC3(O)CCCCC3C2c2ccc3c(c2)OCO3)c(C)c1` (stereo unspecified), the inhibition was 19.6%.

With `CCn1c2ccc(F)cc2c2nnc(SCCN3CCOCC3)nc21`, the inhibition is -14.4%. As for `Cc1cccc(CS(=O)(=O)c2ncc(Cl)c(C(=O)Nc3ccc(F)cc3)n2)c1`, the inhibition was 51.2% (active). The result for `COc1ccc(N=C2SC(C(=O)Nc3ccc(F)cc3)CC(=O)N2C)cc1` (stereo unspecified) reads 4.38%; that for `Cc1cc(OC(C)C(=O)NC2CC(C)(C)NC(C)(C)C2)c2c(C)cc(=O)oc2c1` (stereo unspecified), -2.7%; that for `CCN(CC)Cc1c(C(=O)OC)nnn1-c1nonc1N`, -1.39%. In the case of `O=C(COc1ccccc1)NCc1ccc2c(c1)OCO2` it was 14.3%; in that of `CC(C)(C)CC(C)(C)NCC(O)COCCOc1ccc(Br)cc1` (stereo unspecified), 47.2% (active). The result for `CCN1CCN(c2ccc([N+](=O)[O-])cc2C(=O)c2ccc(Cl)cc2)CC1` reads 39.6% (active); that for `C=CCNC(=O)COC(=O)c1ccccc1C(=O)N(C)C1CCCCC1`, -3.62%. For the molecule `CC(=O)Nc1ccc(S(=O)(=O)N(C)CC(=O)NCCC2=CCCCC2)cc1`, the inhibition is -0.53%. The result for `C=CCSc1nsc(NC(=O)Nc2cccc(C(C)=O)c2)n1` reads 47.2% (active); that for `O=C(CSCc1ccc([N+](=O)[O-])cc1)NCCSCc1ccccc1`, 35.4% (active). In the case of `Cc1ccc(CNC(=O)C2CCN(S(=O)(=O)c3ccc4nc5c(c(C(=O)O)c4c3)CC(C)CC5)CC2)cc1` (stereo unspecified) it was 16.8%; in that of `CC(C)OCCCNc1ncnc2c1[nH]c1ccc(F)cc12`, 39.2% (active); in that of `CN(C)S(=O)(=O)N1CCC(Oc2cccc(C(=O)NCCCC3CCCC3)c2)CC1`, 40.1% (active).

As for `COc1ccc(C2Nc3ccccc3C(=O)N2Cc2ccccc2)cc1Cn1nnc2ccccc21` (stereo unspecified), the inhibition is 31.7% (active). In the case of `COc1ccc(OC)c(C(c2nnnn2C(C)(C)C)N2CCc3ccccc3C2)c1` (stereo unspecified) it was 5.35%. The result for `CCc1ccc(NC(=O)c2ccc(Cn3cc([N+](=O)[O-])cn3)cc2)cc1` reads 29.5% (active); that for `Cc1ccc2nc(C)c3c(c2c1)N(c1ccccc1)CC3`, 37.9% (active); that for `C=CCC1(CC=C)CCCN1C(=O)c1cc(COc2ccc(-n3cncn3)cc2)on1`, 29.2% (active). For the molecule `O=C(CCCN1CCc2[nH]c3ccc(F)cc3c2C1)c1ccc(F)cc1`, the inhibition is 18.6%. In the case of `CC(C)(C)NCc1cc(Br)ccc1OC1CCCC1` it was 23.2%. On to `Cc1c(CCO)c(=O)n(-c2ccccc2)n1S(=O)(=O)c1ccc(F)cc1`, for which the inhibition was -9.84%. Consider `O=C(COc1ccc(S(=O)(=O)Nc2cccc(C(F)(F)F)c2)cc1)N1CCOCC1`, for which the inhibition was 19.6%. Consider `O=C(CC(=O)Nc1ccc(Cl)c(Cl)c1)N/N=C/c1ccc(O)cc1`, for which the inhibition was 10.9%. For `N#CC1=C(SCc2ccc(C#N)cc2)N=C(N)C(c2nc(-c3ccccc3)cs2)C12CCCCC2` (stereo unspecified), the inhibition is 44.2% (active).

As to `Cc1ccc(NC(=O)CN2C(=O)NC(C)(c3ccc(Cl)cc3)C2=O)c(Br)c1` (stereo unspecified), the inhibition was 18.8%. As to `O=S(=O)(c1ccc(OCC(O)CN2CCN(c3ccccc3Cl)CC2)cc1)N1CCOCC1` (stereo unspecified), the inhibition was 11.4%. Consider `COc1ccccc1Oc1ccc(S(=O)(=O)Nc2cccnc2)cc1`, for which the inhibition is 16.8%. The result for `CCN1CCN(c2c(Cl)cccc2NC(=O)c2ccc(Br)o2)CC1` reads 21%. The result for `O=[N+]([O-])/C=C/c1ccc2c(ccn2Cc2ccccc2)c1` reads 92.4% (active); that for `CCC(C(=O)Nc1ccc(C(C)C)cc1)c1ccccc1` (stereo unspecified), 94.1% (active).

Consider `CC1CN(C(=O)CCC(=O)NCCCN2CCC(Cc3ccccc3)CC2)c2cc(Cl)ccc2O1` (stereo unspecified), for which the inhibition is 49.4% (active). Take `Cc1ccc(O)c(NC(=S)NC(=O)COc2ccc(Br)cc2)c1`: the inhibition is 88.8% (active). In the case of `Cc1ccc2[nH]cc(CCNC(=O)c3ccc([N+](=O)[O-])cc3)c2c1` it was 40.7% (active); in that of `Cc1cc(OCc2ccc(C(=O)Nc3ccc(C(=O)O)cc3)o2)ccc1Cl`, 44.9% (active). For `COc1ccc([N+](=O)[O-])cc1N(CC(O)CN(CC(C)C)CC(C)C)S(=O)(=O)c1ccc(C)cc1` (stereo unspecified), the inhibition was 31.9% (active). In the case of `CCSc1nsc(NC(=O)Nc2cccc(C(C)=O)c2)n1` it was 43.7% (active); in that of `O=C(NCCCN1CCOCC1)c1ccc2c(c1)N(Cc1cccc(F)c1)C(=O)c1ccccc1S2`, 24.3% (active). The result for `CCCOc1ccccc1C1CC(=O)Nc2cc3c(cc21)OCO3` (stereo unspecified) reads 24.6% (active); that for `COc1cc(OC)cc(C(=O)N[C@H](C(=O)OCC(=O)NC(C)c2ccccc2)C(C)C)c1` (stereo partly specified), 79.4% (active). In the case of `CN(c1cccc(NC(=O)Nc2ccc(Cl)cc2)c1)S(C)(=O)=O` it was 31% (active).

As for `CC(NCc1ccccc1OC1CCCC1)c1ccccc1` (stereo unspecified), the inhibition is 23.1%. With `CC(=O)N1CCCc2cc(S(=O)(=O)N3CCCC(C(=O)N4CCN(c5cccc(Cl)c5)CC4)C3)ccc21` (stereo unspecified), the inhibition was 69.6% (active). With `COc1ccc(NC(=O)C2CCC(CNS(=O)(=O)c3csc(C(N)=O)c3)CC2)cc1OC` (stereo unspecified), the inhibition was -15.3%.

In general, inhibition refers to the drop in the measured response relative to a control, in per cent.
